Bioassay records from PubChem.
USP8 block – inhibitors of human USP8 deubiquitinase; P40818; AID 1645853; inhibition, % at 20 µM; purified USP8, Ub-rhodamine cleavage fluorescence, 30 min; 47,000 tested, 4.2% active
UCHL1 inh – inhibitors of human UCHL1 deubiquitinase; purified UCHL1, Ub-rhodamine cleavage fluorescence; inhibition, % at 20 µM; 47,000 tested, 0.2% active; AID 1645859
USP10 block – human USP10 deubiquitinase inhibition; Q14694; purified USP10, Ub-rhodamine fluorescence, 60 min; inhibition, % at 20 µM; 47,000 tested, 1.1% active; AID 1645856
USP7 inh – human USP7 deubiquitinase inhibition | purified USP7, Ub-rhodamine cleavage fluorescence | 47,000 tested, 0.3% active | inhibition, % at 20 µM
A number is an active result; 0 = inactive; - = no result given. Compounds with a hit are over-represented: about 4.6% of the library has one in this group of screens. No stated cut-off is given here; in the data, active means inhibition above about 30%; inactive means the rest.

SMILES	USP8 block	UCHL1 inh	USP10 block	USP7 inh
COc1cccc(CNC(=O)CCCc2nnc3c(=O)n(-c4cccc(F)c4)ccn23)c1	0	0	0	0
COc1ccc(-c2cc(C(=O)NC3CCCCCC3)[nH]n2)cc1S(=O)(=O)N(C)C	0	0	0	0
Cc1ccc(NC(=O)Cc2nnc3cc(-c4nc(C)no4)ccn23)cc1	62	0	46	39
CCc1cc(C(=O)N2CCCCC2c2nnc(-c3cnccn3)o2)cs1 (configuration not stated)	0	0	0	0
Brc1ccc(Nc2nc(-c3ccccn3)nc3ccccc23)cc1	92.9	0	0	0
COc1ccc([N+](=O)[O-])cc1NC(=O)C(C)OC(=O)CSc1ccc2ccccc2c1 (configuration not stated)	0	0	0	0
CCc1cccc(N2C(=O)c3ccccc3C2C(=O)NCc2ccccc2OC)c1 (configuration not stated)	32.0	0	0	0
CC(=O)N[C@@H]1C[C@H](c2ccccc2F)O[C@@H]2CCC[C@@H]12	0	0	0	0
Nc1nnc(-c2cc(-c3ccc4c(c3)OCO4)on2)o1	54	0	0	0
Cc1nc2c(-c3ccc(Cl)cc3)c[nH]n2c(=O)c1Cc1ccccc1	0	0	65	0
COc1cccc(-n2cnc3cc(C(=O)N4CCCCC4)ccc3c2=O)c1	0	0	0	0
Cc1ccccc1N1C(=O)c2cc(-c3ccco3)nn2CC1(C)C(=O)NC(C)(C)C (configuration not stated)	0	0	0	0
COc1ccc(S(=O)(=O)Nc2ccc(Nc3ccc(-n4cccn4)nn3)cc2)cc1	0	0	0	0
CC(=O)N(O)[C@@H]1c2cc(C#N)ccc2OC(C)(C)[C@H]1O	34	0	0	0
O=C(CSc1nnc2ccc(-c3ccccc3)nn12)Nc1ccc(F)cc1	0	0	0	0
CN(Cc1ccccc1)S(=O)(=O)c1ccc2[nH]c(=O)[nH]c2c1	0	0	0	0
CC1CCc2c(sc3nc(CCC(=O)NCc4ccc5c(c4)OCO5)[nH]c(=O)c23)C1 (configuration not stated)	45	0	0	0
COc1ccccc1NC(=O)N1CCOc2ccc(C)cc21	0	0	0	0
N#Cc1ccc(Oc2nc(F)c(Cl)c3c2N(CC2CCCO2)CCS3(=O)=O)cc1 (configuration not stated)	71	0	0	0
Cn1c(=O)c2c(nc(CN3CCc4ccccc4C3)n2CC(=O)c2ccccc2)n(C)c1=O	36	0	0	0
O=C(Cn1cnc(S(=O)(=O)N2CCCCC2)c1)Nc1ccc2c(c1)OCO2	59	0	0	0
O=C(Nc1ccc(Sc2ccccc2Cl)cc1)c1ccc(F)cc1	0	0	0	0
CN1CCN(C(=O)c2cc(-c3ccccc3)cn2C)CC1	0	0	0	0
CN(C)c1nc(NCc2cccc(Cl)c2)c2cnn(C)c2n1	0	0	0	0
COc1cccc(CCC(=O)N2CCN(c3ccc(CN4CCC(N(C)C)CC4)cn3)CC2)c1	0	0	0	0
SMILES	USP8 block	UCHL1 inh	USP10 block	USP7 inh
CC(C)c1ccc(/C=C/C(=O)N2CCc3ccccc3C2)cc1	69	0	0	0
O=C(CSc1ncnc2c1oc1ccccc12)N1CCc2ccccc21	0	0	0	0
O=C(Cn1cnc(-c2noc(-c3ccncc3)n2)c1)Nc1ccc(F)cc1	0	0	0	0
Cn1cc2cccc(NC(=O)c3ccc(F)cc3)c2n1	91	0	0	0
COc1ccc(S(=O)(=O)N2CCOCC2)cc1NC(=O)C1Cc2ccccc2CN1C(=O)c1ccco1 (configuration not stated)	49	0	0	0
O=C(Oc1ccc(-n2cnnn2)cc1)c1ccccc1Br	45.0	0	0	0
CCn1nccc1-c1nccnc1CC1CCCN(S(C)(=O)=O)C1 (configuration not stated)	0	0	0	0
O=c1[nH]c2c(cnn2Cc2ccccc2)c(O)c1-c1nc(-c2cccc(F)c2)no1	0	0	0	0
Cc1ccccc1NC(=O)CNc1nc(Nc2ccccc2)nc(Nc2ccccc2)n1	34	0	0	0
Nc1ccc(NC(=O)c2cc3c(s2)CCC3)cc1[N+](=O)[O-]	57.1	0	0	0
Fc1ccc(-c2nn3c(-c4ccc5c(c4)OCO5)nnc3s2)cc1	64	0	0	0
CC(C)Cc1nc2sc3c(NCc4ccccc4)ncnc3c2c2c1COC(C)(C)C2	0	0	0	0
COc1cc(NC(=O)CSc2ncnc3scc(-c4ccccc4)c23)c(C(=O)O)cc1OC	0	0	30	0
O=C(Cc1ccccc1)Nc1ccc2[nH]ncc2c1	61	0	0	0
COc1cc2c(C#N)c(N3CCCC3)nc3c2c(n1)NC(C)(c1ccc(-c2ccccc2)cc1)N3 (configuration not stated)	39	0	0	35
O=C(COc1ccccc1-c1nnc(-c2ccccc2)o1)NCCc1ccco1	86	0	0	0
COc1ccc(NC(=O)COc2ccccc2C#N)cc1S(=O)(=O)Nc1ccccc1Cl	0	0	0	0
N=C1/C(=C/c2cn(Cc3ccc(F)cc3)c3ccccc23)C(=O)N=C2SC(Cc3ccccc3)=NN12	74.2	0	34.0	0
C=C1CCC2C(C)(CCC=C(C)C)C(OC(C)=O)CCC2(C)C1Cc1c(O)c(C)c(C)oc1=O (configuration not stated)	0	0	31.9	0
Cc1cc(-c2cnc(NCc3ccc(F)cc3)nc2-c2ccco2)on1	35	0	0	0
CCOC(=O)c1cc2c(ccn2C)n1CC(=O)N(C1CCCCC1)C1CCCCC1	0	0	0	0
C=C1CC[C@H]2[C@@](C)(COC(C)=O)CCC[C@]2(C)[C@H]1CC/C(C)=C/COC(C)=O	0	0	0	0
COCCn1ccc2ccn(Cc3nc(-c4cccnc4)no3)c(=O)c21	56	0	0	0
COc1ccc(S(=O)(=O)N2C[C@@H]3c4nccn4-c4ccccc4[C@@H]3C2)cc1	0	0	0	0
Cc1ccc(NS(=O)(=O)c2cc(C(=O)NCc3ccncc3)ccc2C)c(C)c1	0	0	0	0
SMILES	USP8 block	UCHL1 inh	USP10 block	USP7 inh
CCc1ccccc1NC(=O)N1C[C@@H]2C[C@H]1C[C@@H]2NC(=O)c1ccccc1	0	0	0	0
CCCCNc1ncnc2c1cnn2-c1cccc(Cl)c1	0	0	0	0
CCc1ccccc1NC(=O)COc1ccc(Nc2ccccc2)cc1	35	0	0	0
O=C(NC1CCC1)[C@H]1C[C@@H]2CN(Cc3ccc(Cl)cc3)C[C@H]1O2	0	0	0	0
COc1ccc(-c2c[nH]n3c(=O)c(CCO)c(C)nc23)cc1OC	0	0	0	0
NS(=O)(=O)c1ccc(NC(=O)C2Cc3ccccc3C(=O)O2)cc1 (configuration not stated)	36	0	0	0
CCn1cc(S(=O)(=O)N2CCC3(CCc4ccccc4C(=O)N3)C2)cn1 (configuration not stated)	0	0	0	0
COc1ccc(CNC(=O)c2ccc3c(=O)nc4c(-c5cccc(C)c5)n[nH]n4c3c2)cc1	61	0	41	0
Cc1ccc(Nc2nccc(C3CCN(C(=O)c4cccnc4)C3)n2)nc1 (configuration not stated)	0	0	0	0
CCN1CCc2nc(NC(=O)COc3ccc4ccccc4c3)sc2C1	0	0	0	0
